This passage reports inhibition results from PubChem BioAssay AID1209 (Sanford-Burnham Center for Chemical Genomics, 2008).

In all, about 190,000 compounds went through this assay and about 810 (0.43%) were called active. No stated cut-off is given here; in the data, active means inhibition above about 50%; inactive means the rest. The full list was thinned out, with actives kept by preference.

The target in this assay is Mannose-6-phosphate isomerase (Homo sapiens) (UniProt P34949). In words: inhibitors of human PMI, primary screen, biochemical, fluorescence intensity, coupled assay (AID 1209).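 Further: plate controls were DMSO vehicle for no effect and wells lacking substrate for full effect.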 As to conditions: purified PMI enzyme, at 20 µM, stronger effect = higher value.
Chain of Mannose-6-phosphate isomerase (Homo sapiens) (P34949 whole entry, looked up): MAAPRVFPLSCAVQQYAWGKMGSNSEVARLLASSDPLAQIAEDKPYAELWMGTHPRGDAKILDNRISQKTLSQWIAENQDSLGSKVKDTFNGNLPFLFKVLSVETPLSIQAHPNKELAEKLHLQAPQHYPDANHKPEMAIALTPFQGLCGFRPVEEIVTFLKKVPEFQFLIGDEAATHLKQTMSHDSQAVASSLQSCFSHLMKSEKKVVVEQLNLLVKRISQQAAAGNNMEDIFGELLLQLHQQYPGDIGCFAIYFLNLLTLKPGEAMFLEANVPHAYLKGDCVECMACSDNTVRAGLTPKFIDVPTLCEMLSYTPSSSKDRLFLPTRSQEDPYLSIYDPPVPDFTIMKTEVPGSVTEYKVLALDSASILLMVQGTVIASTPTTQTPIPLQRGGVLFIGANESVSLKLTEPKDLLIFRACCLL
What is called inhibition is the relative decrease from the control value, in per cent. For `Oc1ccc(Cl)cc1C=Nc1ccc2c3c(cccc13)CC2`, the inhibition is 50.8% (active).

`Oc1ccc2ccccc2c1C=NC12CN3CCN(CN(C3)C1)C2`: the inhibition was 67.7% (active).

Regarding `Cc1cc2nc[nH]c2cc1[N+](=O)[O-]`, the inhibition is 4% (inactive).

Turning to `Cc1ccc(N=C2NC(=O)c3cc([N+](=O)[O-])ccc32)cc1`, the inhibition was 14.1% (inactive).

On to `CCC(=O)c1c[nH]c(C(=O)NCCCn2ccnc2)c1`, for which the inhibition was 10.2% (inactive).

Turning to `CCOC(=O)c1ccccc1NC(=O)COC(=O)c1ccc(C)c(S(=O)(=O)N2CCOCC2)c1`, the inhibition was 6.5% (inactive).

As for `CC(=O)Nc1ccc(NC(=O)COc2c(C)cc(Br)cc2C)cc1`, the inhibition is 13.2% (inactive).

Take `O=C(COc1ccc(C(=O)NCCc2ccccc2)cc1)Nc1ccccc1`: the inhibition was 9.8% (inactive).

As for `CC/C(C)=N\N=C\c1c(O)n(CC)c2cc(C3=NNC(=O)CC3)ccc12`, the inhibition is -47.5% (inactive).

With `COc1cc(NC(=O)CN2C(=O)CN(C)C2=O)c(C)cc1[N+](=O)[O-]`, the inhibition is -9.8% (inactive).

As to `CCc1cccc(C)c1NC(=S)NCC1CCN(c2ccc(OC)cc2)C1` (configuration not stated), the inhibition is 55% (active).

For `O=C(COc1ccccc1-c1ccccc1)N/N=C/c1ccc2ccccc2c1`, the inhibition was 8.9% (inactive).

Regarding `NC(=O)NC(=O)CC1S/C(=N/N=C2\CSC(=O)N2)NC1=O` (configuration not stated), the inhibition is 48.8% (inactive).

As to `O=C(Nc1nc2ccccc2[nH]1)C1CCCC1`, the inhibition was 4.1% (inactive).

In the case of `Cc1nc(SC(C(=O)c2ccccc2)c2ccccc2)n[nH]1` (configuration not stated), the inhibition was 2% (inactive).

On to `O=S(=O)(Nc1ccc(Cl)cc1)c1ccc(N2CCOCC2)c(NC(=S)NC2CC2)c1`, for which the inhibition is 61.3% (active).

As to `CCCn1nnnc1NC(=O)c1ccc(C)cc1Cl`, the inhibition was 54.4% (active).

Consider `CCN(CC)C(=S)SC1=CCS(=O)(=O)C1`, for which the inhibition is 102% (active).

For `NNC(=O)c1cccc(O)c1`, the inhibition was 10% (inactive).

`COCC(=O)Nc1nc2ccc(C)cc2s1`: the inhibition is 4.3% (inactive).

For `COc1ccc2nc(C(C)O)[nH]c2c1` (configuration not stated), the inhibition was 5.1% (inactive).

Consider `Cc1cc(C)n(-c2nc3ccccc3n3cnnc23)n1`, for which the inhibition is -2.9% (inactive).

With `CCOc1ccccc1OCc1nn2c(COc3ccccc3)nnc2s1`, the inhibition was 45.2% (inactive).

Regarding `CC1Cc2ccccc2N1C(=O)CSc1nnc(-c2ccc(S(=O)(=O)N3CCCC3)cc2)n1C` (configuration not stated), the inhibition is 60.6% (active).

As for `O=C(NCC1CCCO1)C1CC1(c1ccccc1)c1ccccc1` (configuration not stated), the inhibition was 108% (active).

As for `COc1ccccc1NC(=S)N(CCc1nc2cc(C)c(C)cc2[nH]1)Cc1cccnc1`, the inhibition is -2% (inactive).

For the compound `CCOC(=O)c1c(NCC2CCCO2)c2ccccc2[nH]c1=O` (configuration not stated), the inhibition was -8.8% (inactive).

Regarding `COc1ccc2c(=O)c(-c3ccccc3)coc2c1`, the inhibition is 52.5% (active).

For `COc1cc(OC)cc(C(=O)N[C@H](C(=O)Nc2nnc(C3CC3)s2)C(C)C)c1`, the inhibition is 11.7% (inactive).

As to `Cc1ccc(NS(=O)(=O)c2cc(C(=O)Nc3cccc(N(C)S(C)(=O)=O)c3)ccc2C)c(C)c1`, the inhibition is 5.7% (inactive).

As to `O=C(/C(=N/N=C/c1ccc(O)c(O)c1)c1ccccc1)c1ccccc1`, the inhibition is 30.7% (inactive).

In the case of `Cc1cc2c(C)cc(=O)oc2c2c1NCCC2`, the inhibition was 25.3% (inactive).

As to `O=[N+]([O-])c1nn(-c2ccc3c(c2)OCCO3)n(O)c1=NC1CCCCCC1`, the inhibition is 12.3% (inactive).

For `O=C(N/N=C\c1ccc(-c2ccccc2[N+](=O)[O-])o1)C1COc2ccccc2O1` (configuration not stated), the inhibition was 33.9% (inactive).

Turning to `CCN=C(NS(=O)(=O)c1ccc(Br)cc1)c1ccc(Cl)cc1`, the inhibition was 10.4% (inactive).

`NC(=S)Nc1cccc2cnccc12`: the inhibition was 16.4% (inactive).

For the compound `Cc1sc2nc(CSc3n[nH]c(N)n3)[nH]c(=O)c2c1C`, the inhibition was -10.2% (inactive).

For the compound `N#CCCN(C(=O)CSc1ccc2c(c1)OCCO2)c1ccccc1`, the inhibition is 3.1% (inactive).

For `COc1cccc(CNc2ccc(N3CCCCC3)cc2)c1OC`, the inhibition was 65.1% (active).

Take `Cc1ccc(S(=O)(=O)Nc2cnc3ccccc3c2)cc1`: the inhibition is 3.8% (inactive).

`Cc1ccc2nc3c(c(N)c2c1)CCN3c1ccccc1`: the inhibition is 0.5% (inactive).

Take `CCOC(=O)c1sc(N)c(C(=O)OC)c1C`: the inhibition was 7% (inactive).

For the compound `CC(Oc1ccccc1)C(=O)N1CCN=C1SCc1ccccc1` (configuration not stated), the inhibition was -6.4% (inactive).

Regarding `CCOc1cc(C(=O)Nc2cccc(C(C)=O)c2)ccc1OCC(=O)N1CCCCC1`, the inhibition is 8.7% (inactive).

With `O=C(COC(=O)/C=C/c1ccc([N+](=O)[O-])cc1)NC(c1ccccc1)c1ccccc1`, the inhibition was 13% (inactive).

Consider `COc1cccc(C(c2sc3ncnn3c2O)N2CCc3ccccc3C2)c1` (configuration not stated), for which the inhibition was 40.6% (inactive).

As for `COc1cccc(/C=N/N2CCOCC2)c1O`, the inhibition is 4.9% (inactive).

In the case of `Cc1ccc(OCC(=O)Nc2ccc(-c3nc4ncccc4o3)cc2)c(C)c1`, the inhibition is 97.8% (active).

For `COc1ccc(CNC(=O)C/C(C)=N/NC(=O)Cc2ccc(OC)cc2)cc1`, the inhibition is -4% (inactive).

For `O=C(Nc1ccc2c(c1)OCCO2)c1ccc2ccccc2n1`, the inhibition was -3.6% (inactive).

Turning to `O=C(NCc1ccncc1)c1cncc(Br)c1`, the inhibition was 2% (inactive).

On to `O=C(Nc1ccnc(-c2cccnc2)n1)c1ccc(F)cc1`, for which the inhibition is 5% (inactive).

With `Oc1ccc(/C=N/Nc2ccc(C(F)(F)F)cn2)cc1O`, the inhibition was 61.6% (active).

For the compound `C(=N\n1cnnc1)/c1ccc(OCc2ccccc2)cc1`, the inhibition is -5.7% (inactive).

For the compound `c1ccc2c(c1)[nH]c1c(N3CCOCC3)ncnc12`, the inhibition was 7.2% (inactive).

Consider `COc1ccc(C2CC(=O)N3CN(c4ccccc4F)CSC3=C2C#N)cc1OC` (configuration not stated), for which the inhibition is 34.9% (inactive).

With `O=C(Nn1cnnc1)C1CCCN1S(=O)(=O)c1ccc(F)cc1` (configuration not stated), the inhibition is -3.3% (inactive).

`CCc1c(C)sc(NC(=O)C2CC2c2ccccc2)c1C(N)=O` (configuration not stated): the inhibition was 7.7% (inactive).

On to `COc1ccccc1-c1nnc(SCC(=O)O)n1-c1ccccc1`, for which the inhibition is 0.5% (inactive).

On to `Cc1cc(C)c(S(=O)(=O)/N=C2/C=C(Sc3ncn[nH]3)C(=O)c3ccccc32)cc1C`, for which the inhibition was 98.1% (active).

For `Cc1ccc(-c2nnc(SCC(=O)N/N=C/c3ccccc3C(=O)O)n2-c2ccccc2)cc1`, the inhibition was -2.4% (inactive).

As to `COc1ccc2c(c1)-c1nc(NC(=O)c3ccco3)sc1CC2`, the inhibition is 23.9% (inactive).

In the case of `c1ccc(-c2ccc(C3=Nn4c(Cn5nnc6ccccc65)nnc4SC3)cc2)cc1`, the inhibition is 50.3% (active).

Turning to `Cc1c(Nc2nc(-c3ccc(Cl)cc3)cs2)c(=O)n(-c2ccccc2)n1C`, the inhibition was 20.6% (inactive).

Take `COc1ccc(NC(=O)c2ccc(S(=O)(=O)N3CCOCC3)cc2)c(OC)c1`: the inhibition is 7.2% (inactive).

With `Cc1cccc(NCc2ccccc2O)c1C`, the inhibition was 29% (inactive).

Take `Cc1cc(C)n2ncnc2n1`: the inhibition is 5.9% (inactive).
